Results filed as inconclusive are left out. A number with no mark means an inactive call. Activity calls are given as the source filed them. The call rests on the fitted dose curve; in most records, active means well fitted curve in the direction sought with a large enough effect; inconclusive means small, poorly fitted or top-dose-only effect, or another doubt; inactive means no such curve, though single readings can be large; an effect the other way counts as inactive or inconclusive.
Tests used:
[1] = BET inhibitor-based combinations targeting novel dependencies in MECOM-rearranged (r) AML: SET-2 cell line (AID 2202231); conditions: SET-2 AML cells viability, CellTiter-Glo luminescence, 48 h; viability: hits give low values, concentration not given here; further: nearly all actives have a fitted effect of over 35% in size;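 on viability: plate controls were DMSO treated cells for no effect and wells without cells for full effect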
Procedure, shortened: (§1)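 Readout: CellTiter-Glo luminescence. Exposure: 48 h, 11 concentrations, 500 cells/well. Metric: AUC and within-line Z-AUC after DMSO/empty-well normalization.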

[2] = BET inhibitor-based combinations targeting novel dependencies in MECOM-rearranged (r) AML: OCI-AML3 cell line (AID 2202232); conditions: Potency: OCI-AML3 viability; further: nearly all actives have a fitted effect of over 35% in size
Procedure, shortened: as §1

[3] = BET inhibitor-based combinations targeting novel dependencies in MECOM-rearranged (r) AML: MV-4-11 cell line (AID 2202233); further: nearly all actives have a fitted effect of over 45% in size
Procedure, shortened: (§2)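 Seeding density was 500 cells/well, and drug exposure lasted 48 hr under standard culture conditions. Read-out used CellTiter-Glo reagent with a 15 min room-temperature incubation before luminescence measurement; AUC and Z-AUC summarize the normalized responses.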

[4] = BET inhibitor-based combinations targeting novel dependencies in MECOM-rearranged (r) AML: UCSD-AML1 cell line (AID 2202235); further: nearly all actives have a fitted effect of over 40% in size
Procedure, shortened: as §2

[5] = BET inhibitor-based combinations targeting novel dependencies in MECOM-rearranged (r) AML: AML-194 cell line (AID 2202237; further: nearly all actives have a fitted effect of over 40% in size)
Procedure, shortened: as §1

[6] = BET inhibitor-based combinations targeting novel dependencies in MECOM-rearranged (r) AML: HNT-34 cell line (AID 2202234); further: nearly all actives have a fitted effect of over 35% in size
Procedure, shortened: as §2

[7] = BET inhibitor-based combinations targeting novel dependencies in MECOM-rearranged (r) AML: AML-191 cell line (AID 2202236; further: nearly all actives have a fitted effect of over 35% in size)
Procedure, shortened: as §1
Potency means the concentration at half of the fitted maximal effect.

Structure (SMILES) | viability [1] [%] | Potency [2] | Potency [3] | Potency [4] | Potency [5] | Potency [1] | Potency [6] | Potency [7]
CCC(=O)O[C@]1(C(=O)CO)CC[C@H]2[C@@H]3CCC4=CC(=O)CC[C@]4(C)[C@H]3CC[C@@]21C | 101 | inactive | inactive | inactive | inactive |  |  | 
CC(C)(O)CNc1ncc(-c2ccnc(Nc3ccncc3)n2)c(CC2CC2)n1 |  | 18.6 µM (active) |  | 14.8 µM (active) | 16.6 µM (active) | 18.6 µM (active) | 9.34 µM (active) | 13.2 µM (active)
CCCCC[C@H](O)/C=C/[C@H]1[C@H](O)CC(=O)[C@@H]1CCCCCCC(=O)O | 103 | 9.34 µM (active) |  | 11.8 µM (active) | inactive |  | 16.6 µM (active) | inactive
O=C(CCCCCCNC(=O)c1cnc(N(c2ccccc2)c2ccccc2Cl)nc1)NO |  | 7.42 µM (active) |  | 9.34 µM (active) | 10.5 µM (active) | 9.34 µM (active) | 9.34 µM (active) | 7.42 µM (active)
COc1cc(F)ccc1-c1ncnc(Nc2cccc(CS(C)(=N)=O)c2)n1 (stereo unspecified) |  | 0.934 µM (active) | 0.742 µM (active) |  | 0.934 µM (active) | 1.32 µM (active) |  | 0.662 µM (active)
Cc1[nH]nc2ncc(C(=O)N3CCC[C@H]3c3ccc(Cl)cc3)cc12 | 105 | inactive |  | inactive |  |  | inactive | inactive
COc1cc2c3c(n(CCCn4ccnc4)c(=O)c2cc1OC)-c1cc2c(cc1C3=O)OCO2 |  | 0.0372 µM (active) |  | 0.0209 µM (active) |  | 0.0372 µM (active) | 0.0263 µM (active) | 
O=C(O)CC(C(=O)O)n1c(O)c(C2=c3cc(Br)ccc3=NC2=O)sc1=S (stereo unspecified) | 100 | inactive |  | inactive | inactive |  | inactive | inactive
O=C1Cc2cc(C(=O)NC3C[C@H]4CC[C@@H](C3)N4S(=O)(=O)CC3CCN(CCCC(F)(F)F)CC3)c(Cl)cc2N1 (stereo partly specified) | 107 | inactive |  | inactive | inactive |  | inactive | inactive
CC(=O)NCC(=O)N1[C@@H]2CC[C@H]1c1ccc(Nc3ncc(C(F)(F)F)c(NC4CCC4)n3)cc12 |  | 14.8 µM (active) |  | 0.934 µM (active) | 0.662 µM (active) | 4.17 µM (active) | 0.662 µM (active) | 0.833 µM (active)
C=CCN1C[C@H](C(=O)N(CCCN(C)C)C(=O)NCC)CC2c3cccc4[nH]cc(c34)C[C@H]21 (stereo partly specified) | 115 | 10.5 µM (active) |  | inactive | inactive |  | inactive | inactive
Cc1ccc(NC(=O)NCc2ccc3c(c2)CN(C2CCC(=O)NC2=O)C3=O)cc1Cl (stereo unspecified) |  | 0.003 µM (active) | 0.0026 µM (active) |  | 0.0019 µM (active) | 0.0295 µM (active) |  | 0.0023 µM (active)
Nc1ccc(F)cc1NC(=O)c1ccc(CNC(=O)/C=C/c2cccnc2)cc1 |  | 4.17 µM (active) |  | 5.25 µM (active) | 14.8 µM (active) | 13.2 µM (active) | 4.17 µM (active) | 16.6 µM (active)
CC(c1cc2ccccc2s1)N(O)C(N)=O (stereo unspecified) | 106 | inactive |  | inactive | inactive |  | inactive | inactive
CC#CC(=O)N1CC[C@@H](n2c(=O)n(-c3ccc(Oc4ccccc4)cc3)c3c(N)ncnc32)C1 | 83.2 | inactive | 10.5 µM (active) | inactive | inactive |  |  | 
COC1CC(C(=O)c2ccc3c(N)ncc(-c4ccc(-c5cnn(C)c5)cc4)c3n2)C1 (stereo unspecified) | 92.9 | 8.33 µM (active) | 2.95 µM (active) |  | 11.8 µM (active) |  |  | 
C[C@@H](Oc1cc(C(=O)Nc2ccc(C(=O)N3CCN(C)CC3)cc2)nnc1N)c1c(Cl)ccc(F)c1Cl |  | 5.9 µM (active) |  | 1.18 µM (active) | 0.934 µM (active) | 18.6 µM (active) | 1.18 µM (active) | 0.934 µM (active)
Cc1ccc(F)c(NC(=O)Nc2ccc(-c3cccc4[nH]nc(N)c34)cc2)c1 |  | 18.6 µM (active) |  | 16.6 µM (active) | 16.6 µM (active) | 14.8 µM (active) | 26.3 µM (active) | 16.6 µM (active)
CCN1CCN(Cc2ccc(-c3cc4c(N[C@H](C)c5ccccc5)ncnc4[nH]3)cc2)CC1 |  | 20.9 µM (active) | 2.63 µM (active) |  | 26.3 µM (active) | 23.5 µM (active) |  | 18.6 µM (active)
C[C@H](NC(=O)c1c(N)nn2cccnc12)c1cc2cccc(C#Cc3cnn(C)c3)c2c(=O)n1-c1ccccc1 | 101 | 0.0512 µM (active) | 8.11 µM (active) |  | 7.23 µM (active) |  |  | 1.82 µM (active)
CCCC[C@@H](C=O)NC(=O)[C@H](CC(C)C)NC(=O)OCc1ccccc1 |  | 13.2 µM (active) | 18.6 µM (active) | inactive | inactive | 18.6 µM (active) |  | 
COc1ccc(C(=O)N2CCN(c3ccc4c(c3)CCC(=O)N4)CC2)cc1OC | 105 | inactive | inactive |  |  |  |  | inactive
COc1cc([C@@H](CC(=O)O)c2ccc(C)c(CN3C[C@@H](C)Oc4ccccc4S3(=O)=O)c2)cc2nnn(C)c12 | 67.3 | inactive |  | inactive | inactive |  | inactive | inactive
CN1C(=O)[C@@H](NC(=O)c2n[nH]c(Cc3ccccc3)n2)COc2ccccc21 | 110 | inactive |  | inactive | inactive |  | inactive | inactive

Structure (SMILES) | viability [1] [%] | Potency [2] | Potency [3] | Potency [4] | Potency [5] | Potency [1] | Potency [6] | Potency [7]
NS(=O)(=O)Oc1ccc2c3c(c(=O)oc2c1)CCCCC3 | 105 | inactive | inactive |  | inactive |  |  | inactive
Cc1ccc(C(=O)N(CCCN)[C@@H](c2nc3cc(Cl)ccc3c(=O)n2Cc2ccccc2)C(C)C)cc1 |  | 0.0295 µM (active) | 0.0417 µM (active) |  | 0.0468 µM (active) | 0.105 µM (active) |  | 0.0417 µM (active)
O=C1NC(=O)/C(=C/c2ccc3nccc(-c4ccncc4)c3c2)S1 |  | 1.05 µM (active) | 0.833 µM (active) |  |  | 14.8 µM (active) |  | 0.934 µM (active)
CO[C@@]12[C@H](COC(N)=O)C3=C(C(=O)C(C)=C(N)C3=O)N1C[C@@H]1N[C@@H]12 | 95 | inactive |  | inactive | inactive |  | inactive | inactive
O=C(Nc1cnn2ccc(N3CCC[C@@H]3c3cc(F)ccc3F)nc12)N1CC[C@H](O)C1 | 98.9 | inactive |  | inactive |  |  | inactive | 
CC(=O)CC(c1ccccc1)c1c(O)c2ccccc2oc1=O (stereo unspecified) | 107 | inactive |  | inactive | inactive |  | inactive | 
CNS(=O)(=O)Nc1nccc(Cc2c(C)c3ccc(Oc4ncccn4)cc3oc2=O)c1F |  | 0.0332 µM (active) |  | 0.525 µM (active) |  | 3.72 µM (active) |  | 
Cc1cc(C)c2c(c1)[C@@H](N(Cc1cc(C(F)(F)F)cc(C(F)(F)F)c1)c1nnn(C)n1)CCCN2CC1CCC(C(=O)O)CC1 (stereo partly specified) | 101 | 8.33 µM (active) |  |  | inactive |  | 18.6 µM (active) | 
C[C@@H](Nc1cc(F)cc(F)c1)c1cc(C(=O)N(C)C)cc2c(=O)cc(N3CCOCC3)oc12 | 109 | 5.9 µM (active) |  |  |  |  |  | 23.5 µM (active)
COc1cccc2c1C(=O)c1c(O)c3c(c(O)c1C2=O)C[C@@](O)(C(C)=O)C[C@@H]3O[C@H]1C[C@H](N)[C@H](O)[C@H](C)O1 |  | 0.0934 µM (active) |  |  |  | 0.59 µM (active) |  | 0.186 µM (active)
O=C(/C=C\n1cnc(-c2cc(C(F)(F)F)cc(C(F)(F)F)c2)n1)NNc1ccccn1 |  | 0.833 µM (active) |  | 0.468 µM (active) | 0.417 µM (active) | 0.934 µM (active) |  | 0.525 µM (active)
Cc1cc(O[C@@H](CCC(F)(F)F)c2ccc(C(=O)NCCC(=O)O)cc2)cc(C)c1-c1ccc(C(C)(C)C)cc1 |  | 20.9 µM (active) |  |  | 26.3 µM (active) | 20.9 µM (active) | 20.9 µM (active) | 16.6 µM (active)
C#Cc1cccc(Nc2ncnc3cc4c(cc23)OCCOCCOCCO4)c1 | 93.5 | inactive |  |  | inactive |  | 18.6 µM (active) | 
COc1cc(-c2cn(C)c(=O)c3cnccc23)cc(OC)c1CN(C)C | 106 | 4.68 µM (active) |  |  | inactive |  | inactive | 
Cc1ccc(Sc2ccccc2N2CCNCC2)c(C)c1 |  | 20.9 µM (active) |  | 16.6 µM (active) | 11.8 µM (active) | 18.6 µM (active) | 16.6 µM (active) | 
Clc1ccc(CCC(Cn2ccnc2)Sc2c(Cl)cccc2Cl)cc1 (stereo unspecified) | 81.3 | inactive |  | inactive | inactive |  |  | inactive
C#C[C@]1(O)CC[C@H]2[C@@H]3[C@H](C)CC4=C(CCC(=O)C4)[C@H]3CC[C@@]21C | 111 | 16.6 µM (active) |  | inactive | inactive |  |  | inactive
c1ccc2c(Cc3c[nH]c4ccccc34)c[nH]c2c1 | 103 | inactive |  | inactive | inactive |  |  | inactive
CN1CCN(CCCNc2ncc(Cl)c(-c3cc4c(C(=O)NC5CC5)cccc4s3)n2)CC1 | 80.2 | inactive |  | inactive |  |  |  | 
C[C@@H](C(=O)Nc1ccc(Cl)cc1)C1CCC(c2ccnc3ccc(F)cc23)CC1 (stereo partly specified) |  | inactive |  | inactive | inactive | 16.6 µM (active) |  | 
Cc1cc(C)c(S(=O)(=O)N(CCc2cccc(Br)c2)Cc2ccc(-c3cccc(S(C)(=O)=O)c3)cc2)c(C)c1 | 117 | inactive |  | inactive | inactive |  |  | inactive
O=C(C[C@@H]1C/C=C\CCC(=O)O[C@H](c2ccccc2)CNC1=O)NCc1ccc(Cl)cc1 | 117 | inactive |  |  |  |  | inactive | inactive
Cc1oc(=O)oc1CN1CCN(c2cc3c(cc2F)c(=O)c(C(=O)O)c2n3C(C)S2)CC1 (stereo unspecified) | 116 | inactive |  | inactive | inactive |  |  | inactive

Source: PubChem BioAssay (NCATS)
